# Source: PubChem BioAssay (National Center for Advancing Translational Sciences (NCATS))
# TDP1 cell noCPT: qHTS for Inhibitors of human tyrosyl-DNA phosphodiesterase 1 (TDP1): qHTS in cells in absence of CPT. DT40 Tdp1-/- hTDP1 cells, no CPT, ATP luminescence, 48 h. Potency, µM (highest dose often 46.2 µM), for inactives: at the top dose activity change, negative = growth inhibition, most hits filed as inhibitors. 15% of 420,000 active; also: potency is read from the fitted curve at half-maximal effect; nearly all actives have a fitted effect of over 55% in size
#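 Camptothecin absent (DMSO only). Human TDP1-complemented DT40 knockout cells, 400 cells/well, 37 °C for minimum 48 hr; ATP measured via CellTiter-Glo, 30 min dark incubation, luminescence.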
# HT1080NT lethal: kills 2HG-producing HT-1080-NT fibrosarcoma cells; AID 686970; HT-1080-NT fibrosarcoma viability, CellTiter-Glo ATP luminescence, 48 h; Potency, µM (titrated, usually from 46.1 µM), for the others: top-dose activity, negative = less viability, usual class: cytotoxic; 1.6% of 360,000 active;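 also: NT is the 2HG producing partner of a matched IDH1 knockdown line; potency is read from the fitted curve at half-maximal effect; 0% = DMSO-treated cells and -100% = media-only wells without cells; nearly all actives have a fitted effect of over 55% in size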
#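 HT-1080-NT; 750 cells/well; 5% FBS RPMI; 48 h compound, 37 degrees C; CellTiter-Glo luminescence; curve fitting and curve-class assignment.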
# IL1B secr inh: inhibitors of inflammasome signaling (IL-1 beta secretion) | THP-1 LPS/ATP IL-1B secretion, AlphaLISA, 16 h; stronger effect = lower value | activity change, % at 57.5 µM | 4.7% of 360,000 active | AID 743279; in the data active = activity change below about -50%; inconclusive = mostly about -30% to -49%
#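 THP-1 cells pretreated 1 hr with compounds (up to 57.5 uM final), then stimulated with LPS (250 ng/mL final) plus ATP (1.25 mM final); secreted IL-1B measured by AlphaLISA after 16 hr, decreased signal indicating inhibition.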
# ELG1 repair inh: ELG1-dependent DNA repair inhibition | HEK293T ELG1-luciferase reporter, luminescence, 16 h; DNA damage induced by 5-fluorouridine | AID 504467 | 2.3% of 330,000 active | Potency, µM (doses to about 46.1 µM), inactives show top-dose activity change, negative = inhibition, actives largely listed as inhibitors; also: potency is read from the fitted curve at half-maximal effect; nearly all actives have a fitted effect of over 55% in size
#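 DMSO vehicle served as the neutral condition. Each well held 2,000 cells given 5-fluorouridine plus compound; after 16 hr at 37 °C/5% CO2, ONE-Glo was added and luciferase measured 30 min later.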
# HT1080 IDH1KD tx: HT-1080 IDH1 knockdown cell toxicity (counter line); AID 686971; 2% of 360,000 active; HT-1080 IDH1 knockdown viability, ATP luminescence, 48 h; Potency, µM (doses to about 46.1 µM), for the others: top-dose activity, negative = toxicity, most hits filed as cytotoxic;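 also: potency is read from the fitted curve at half-maximal effect; 0% = DMSO wells and -100% = cell-free medium wells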
#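 Luminescent ATP read-out (CellTiter-Glo, 10 min at room temperature) after 48 h compound exposure at 37 °C gave viability of IDH1-knockdown HT-1080 cells. Activity was normalised to DMSO and cell-free wells, then fitted as concentration-response curves.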
# DT40 TDP1 CPT: DT40-hTDP1 cell growth loss with CPT. chicken DT40 Tdp1-/-;hTDP1 cells + 20 nM CPT, ATP luminescence, 48 h. Potency, µM (top dose mostly 46.2 µM), for inactives: at the top dose activity change, negative = growth inhibition, actives largely listed as inhibitors. 12% of 420,000 active; also: potency is read from the fitted curve at half-maximal effect; nearly all actives have a fitted effect of over 55% in size
#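 Cell growth measured by CellTiter-Glo luminescence after a minimum 48 h, 37 C compound exposure with 20 nM CPT in Tdp1-knockout DT40 cells stably expressing hTDP1, seeded 400/well; qHTS titration format.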
# * hit, by the source's call; ? = inconclusive; nt = no result given; [ ] = another dose, or the depositor's remark. Sampled rows, rich in hits. Any-hit rate of the full collection: about 19%. Unless noted, calls follow the shape of the dose curve; as a rule, active = well fitted curve in the direction sought with a large enough effect; inconclusive = small, poorly fitted or top-dose-only effect, or another doubt; inactive = no such curve, though single readings can be large; an effect the other way counts as inactive or inconclusive. Unless noted, % is scaled to controls: 0 for no effect and ±100 for the full control effect.
SMILES,TDP1 cell noCPT,HT1080NT lethal,IL1B secr inh,ELG1 repair inh,HT1080 IDH1KD tx,DT40 TDP1 CPT
COc1cc(CCC(=O)Nc2ccc(Cl)c(C(F)(F)F)c2)cc(OC)c1OC,8.2µM*,4.7%,-12.9,?,2.3%,18.4µM*
O=C1c2ccccc2C(Nc2ccc3nc(-c4cccnc4)[nH]c3c2)N1Cc1ccco1 (configuration not stated),7.31µM*,0.6%,0.0,14.7%,1.8%,9.2µM*
CCOC(=O)[C@]12CCC=C1N(Cc1cccc3ccccc13)C(=O)[C@H](CC(=O)NCCCOC)C2,14.6µM*,11.1%,22.5,nt,-1.4%,18.4µM*
Cn1c(=O)c2c(nc(CN3CCN(c4ccccc4F)CC3)n2Cc2ccc(F)cc2)n(C)c1=O,10.3µM*,nt,nt,nt,nt,10.3µM*
C[C@H](O)[C@@H]1C(=O)N2CCc3ccc(-c4cccc(F)c4)cc3[C@@H]2C[C@@H]1N(C)C(=O)C(C)(C)C,?,-13.7%,-25.8,nt,-10.3%,?
Brc1ccc(-c2csc(NNC3=NCCCCC3)n2)cc1,?,-7.1%,-53.0*,21.5%,-1.6%,?
CC(=O)Nc1cc(-c2ccc(N3CCN(C)CC3)cc2)cn2c(-c3ccc(F)c(Cl)c3)cnc12,?,20.6µM*,nt,nt,16.4µM*,18.4µM*
CCOC(=O)CC(NC(=O)c1cc2cc(OC)ccc2oc1=O)c1ccc(OC)cc1 (configuration not stated),-6.2%,nt,nt,nt,nt,?
O=C(COC(=O)Cc1c(F)cccc1Cl)Nc1nnc(-c2ccccc2)o1,-17.9%,1.3%,10.4,7.4%,-6.6%,-24.4%
COc1ccc(CCNC(=O)CSC2=Nc3ccccc3C3=NC(CCC(=O)NCc4ccccc4)C(=O)N23)cc1OC (configuration not stated),2.0%,nt,nt,nt,nt,-22.5%
CC(Sc1nc(NCc2ccccc2)nc(N2CCOCC2)n1)C(=O)Nc1ccccc1 (configuration not stated),20.6µM*,-6.8%,20.8,?,-16.7%,?
CC1CN(c2ccnc3cc(Cl)ccc23)CC(C)O1 (configuration not stated),11.6µM*,-14.0%,-6.2,6.4%,-5.8%,?
CC(C)c1nnc(SCC(=O)Nc2ccc3c(c2)OCCO3)n1C,-2.9%,7.7%,9.0,2.6%,13.5%,24.2%
C[C@@H](Nc1nc(Cl)nc2nc[nH]c12)c1ccccc1,15.8µM*,nt,nt,nt,nt,20µM*
CC(C)(C)c1ccc(S(=O)(=O)n2c(CN3CCOCC3)nc3ccccc32)cc1,?,-15.6%,101.4,5.8%,-9.6%,20.6µM*
Cc1ccc(CNC(=O)COC(=O)c2cc3c(s2)CCC(C)C3)cc1 (configuration not stated),?,?,5.9,-3.4%,?,20.6µM*
Cc1ccc(NC(=O)Cn2c(=O)cc(-c3ccccc3)c3c(C)nn(C)c32)c(Cl)c1,-14.8%,nt,nt,nt,nt,-27.3%
COc1ccc(-c2[nH]c3ccccc3c2SCCNC(=O)c2cc3ccccc3oc2=O)cc1,?,-10.2%,20.1,-0.6%,?,?
CC(=O)N1c2c(cc(Br)cc2S(=O)(=O)N2CCN(c3cccc(Cl)c3)CC2)CC1C (configuration not stated),9.2µM*,nt,nt,nt,nt,10.3µM*
COc1ccc(N=C2NN=C(c3ccc4c(c3)OCCO4)CS2)cc1,25.9µM*,-17.4%,?,14.4%,-0.5%,20.6µM*
Cc1ccc2c(c1)sc1nncn12,5.4%,-2.5%,28.8,nt,17.4%,4.5%
OC1(CNCc2cn[nH]c2-c2cc3ccccc3o2)CCCCC1,?,-16.9%,-90.6*,?,?,-21.8%
COc1cc(/C=C2\SC(=Nc3ccccc3OC)NC2=O)ccc1O,?,4.11µM*,-60.1*,?,7.31µM*,?
CC1=C(C(=O)O)N2C(=O)C(NC(=O)C(N)c3ccc(O)cc3)C2SC1 (configuration not stated),-9.8%,nt,nt,nt,nt,6.5%
CN(C)CCNc1nccc(N2CCN(C)CC2)n1,-9.5%,nt,nt,nt,nt,8.5%
SMILES,TDP1 cell noCPT,HT1080NT lethal,IL1B secr inh,ELG1 repair inh,HT1080 IDH1KD tx,DT40 TDP1 CPT
Nc1cc(N)nc(SCC(=O)NCCC2=CCCCC2)n1,-19.0%,1.0%,-7.5,0.6%,6.0%,-14.5%
CC1=C(C(=O)OC2CCCCC2)C(c2ccc(F)cc2)NC(=O)N1 (configuration not stated),?,-0.8%,-53.4*,-10.6%,-22.3%,9.9%
CC(C)Cc1nc2cc(NS(=O)(=O)N(C)C)cc(C(=O)N3CCOCC3)c2n1C,2.6%,nt,nt,nt,nt,7.8%[9.04 µM]
CN(NC(=O)c1ccc(Cl)cc1)c1nc(-c2ccccc2)nnc1C(F)(F)F,14.6µM*,-14.2%,5.5,?,-15.5%,20.6µM*
Cc1cc(=O)n(C)c(=O)n1CCCCCCOc1cccc([N+](=O)[O-])c1,16.4µM*,12.5%,-1.4,?,1.5%,25.9µM*
Cc1cc(=O)oc2c(C(=O)/C=C/c3ccccc3)c(O)ccc12,?,0.0%,9.6,-0.1%,3.2%,4.1%
COc1ccc2nc(-c3ccco3)c(-c3ccco3)nc2c1,?,-2.1%,-24.4,?,-1.7%,18.4µM*
COC(=O)c1ccccc1-c1ccc(/C=N/Nc2nc(N3CCCC3)nc(N3CCCC3)n2)o1,23.1µM*,?,-90.7*,?,?,?
Sc1oc(-c2ccccc2)cc1C=Nc1ccccc1,16.4µM*,7.94µM*,-0.2,?,11.2µM*,5.8µM*
Cc1ccc(S(=O)(=O)C(CNC(=O)C(=O)NCCc2ccccc2)c2cccs2)cc1 (configuration not stated),14.6µM*,nt,nt,nt,nt,16.4µM*
O=C(CC1SC(=O)NC1=O)Oc1ccc(/C=N/NC(=O)c2ccccc2O)cc1 (configuration not stated),-10.8%,14.0%,7.1,-26.6%,1.6%,-0.9%
COc1cccc2cc(C(=O)C3=C(O)C(=O)N(Cc4ccco4)C3c3cccnc3)oc12 (configuration not stated),23.1µM*,11.9%,24.0,-16.2%,4.6%,?
C=CCSc1ccccc1C(=O)Nc1ncn[nH]1,14.1%,-7.4%,36.6,2.5%,-11.7%,-12.2%
COc1ccc(Oc2nc(-c3ccccn3)nc3ccccc23)cc1,4.11µM*,?,-93.1*,9.2µM*,?,3.26µM*
CCc1nc2ccc(C(=O)Nc3cc(-c4ccccc4)ccc3OC)cn2c1N(CCN(C)C)CC1CC1,14.6µM*,?,?,nt,18.4µM*,20.6µM*
COc1ccc(C(=O)Nc2ccc3oc(-c4cc(Cl)ccc4Cl)nc3c2)cc1Br,5.9%,nt,nt,nt,nt,-2.6%
